The compounds below were run against Serine/threonine-protein kinase B-raf (Homo sapiens) (UniProt P15056). Conditions: at 1 µM.
Sequence of Serine/threonine-protein kinase B-raf (Homo sapiens) (P15056 whole entry): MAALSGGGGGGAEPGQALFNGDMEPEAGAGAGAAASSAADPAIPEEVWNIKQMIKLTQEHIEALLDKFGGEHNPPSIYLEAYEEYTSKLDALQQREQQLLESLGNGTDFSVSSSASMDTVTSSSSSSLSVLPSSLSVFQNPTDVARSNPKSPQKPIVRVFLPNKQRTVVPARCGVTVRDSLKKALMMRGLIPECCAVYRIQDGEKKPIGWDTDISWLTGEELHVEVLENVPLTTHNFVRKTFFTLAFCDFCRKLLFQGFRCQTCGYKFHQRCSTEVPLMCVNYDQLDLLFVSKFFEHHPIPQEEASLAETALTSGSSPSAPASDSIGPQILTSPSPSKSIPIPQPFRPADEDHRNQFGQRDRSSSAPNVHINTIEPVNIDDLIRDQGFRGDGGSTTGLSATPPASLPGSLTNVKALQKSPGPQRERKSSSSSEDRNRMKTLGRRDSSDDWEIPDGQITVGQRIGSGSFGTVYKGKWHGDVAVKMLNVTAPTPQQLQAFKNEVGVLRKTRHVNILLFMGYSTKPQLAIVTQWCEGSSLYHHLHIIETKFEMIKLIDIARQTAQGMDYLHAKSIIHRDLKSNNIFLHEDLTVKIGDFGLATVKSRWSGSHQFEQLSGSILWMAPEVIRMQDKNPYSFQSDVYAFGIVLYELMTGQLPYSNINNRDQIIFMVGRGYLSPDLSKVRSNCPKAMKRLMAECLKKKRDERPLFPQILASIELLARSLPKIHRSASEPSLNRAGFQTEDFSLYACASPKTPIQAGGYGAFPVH

SMILES | inhibition [%]
COc1ccc(-c2cc3c(N)ncnc3o2)cc1 | -0.19
COc1cccc(-n2ncc3c(N/N=C/c4ccc(F)cc4)ncnc32)c1 | 8.16
Nc1ncc(-c2cccc(S(N)(=O)=O)c2)c2scc(-c3ccc(F)c(Cl)c3)c12 | 15.3
COc1cccc(-c2c[nH]c3c(N/N=C/c4ccncc4)ncnc23)c1 | 11
CN(C)CCOc1ccc(-c2nc(-c3ccncc3)c(-c3ccc4c(c3)CC/C4=N\O)[nH]2)cc1 | 88.8
Clc1ccc(-c2nn3ncccc3c2-c2ccnc(Nc3ccccc3)n2)cc1 | 4.94
CCN1CCC(CC(=O)Nc2n[nH]c3nnc(-c4cccc(F)c4F)cc23)CC1 | 2.64
CCCN(CCS(C)(=O)=O)Cc1ccc(-c2ccc3ncnc(Nc4ccc(OCc5cccc(F)c5)c(Cl)c4)c3c2)o1 | 3.72
NS(=O)(=O)c1ccc(Nc2ncc(-c3ccccc3)o2)cc1 | 8.2
Fc1cccc(COc2ccc(Nc3ncnc4sc(-c5ccco5)cc34)cc2Cl)c1 | 5.32
c1cc(-c2cnn3nc(N4CCOCC4)ccc23)nc(NC2CC2)n1 | 11.5
Nc1nc(-c2cccc(Cl)c2)c(-c2ccc3ncccc3n2)s1 | 9.65
COc1ccc(-c2oc3ncnc(N)c3c2-c2ccc(NC(=O)Nc3cc(C(F)(F)F)ccc3F)cc2)cc1 | 19.6
Cc1ccc(O)cc1Nc1ccnc2cc(-c3ccccn3)ccc12 | 12.1
Fc1ccc(-c2nn3ccccc3c2-c2ccncc2)cc1 | 7.13
Cc1ccc2c(-c3ccnc(Nc4ccccc4)n3)c(-c3ccc(F)cc3)nn2n1 | 15.5
COC(=O)c1sc(-n2cnc3cc(OC)c(OC)cc32)cc1OCc1ccccc1C(F)(F)F | 8.51

SMILES | inhibition [%]
CC(C)(CO)CNC(=O)c1ccc2c(c1)/C(=N/Nc1ccc(S(N)(=O)=O)cc1)C(=O)N2 | 43.5
COc1ccc2[nH]c3c4[nH]c5ccc(OC)cc5c4c4c(c3c2c1)C(=O)NC4=O | 7.83
COc1ccc(-c2nn3ncccc3c2-c2ccnc(Nc3ccc4c(c3)OCCO4)n2)cc1 | 5.07
NS(=O)(=O)c1ccc(N/N=C2\C(=O)Nc3ccc4ncccc4c32)cc1 | 60.2
CCc1nn2ncccc2c1-c1ccnc(NC2CC2)n1 | 4.97
CCNC(=O)O[C@H]1CN[C@H](C#Cc2cc3ncnc(Nc4ccc(OCc5cccc(F)c5)c(Cl)c4)c3s2)C1 | 4.49
O=C(Nc1n[nH]c2cc(-c3ccc(F)cc3)ccc12)C1CC1 | 5.73
CN1CCC(n2cnc(-c3ccc(F)cc3)c2-c2ccnc(Nc3ccccc3)n2)CC1 | 4.47
COc1cc(N2CCN(C(C)C)CC2)ccc1Nc1nc(Nc2ccc(F)cc2C(N)=O)c2cc[nH]c2n1 | 16.1
CC(=O)NCc1cccc(C#Cc2cncnc2Nc2ccc(OCc3cccc(F)c3)c(Cl)c2)c1 | 1.33
CCCN1CCC(c2ccc(Nc3nc(Nc4cc(F)ccc4C(N)=O)c4cc[nH]c4n3)c(OC)c2)CC1 | 37.6
CN1CCC(n2cnc(-c3ccc(F)cc3)c2-c2ccnc(N)n2)CC1 | 5.24
CC1=C(C(=O)Nc2cc(Cl)c3[nH]ncc3c2)C(c2ccc(C(F)(F)F)cc2)CC(=O)N1 (stereo unspecified) | 35.7
Fc1ccc(-c2nn3ncccc3c2-c2ccnc(Nc3ccc4c(c3)OCCO4)n2)cc1 | 25.9
Cc1cccc2c1NC(=O)/C2=N\Nc1ccc(S(N)(=O)=O)cc1 | 4.79
Nc1nc(-c2ccc(F)cc2)c(-c2ccc3ncccc3n2)s1 | 7.72

What follows are compounds tested on Serine/threonine-protein kinase B-raf (Homo sapiens), P15056 [V600E]. Conditions: at 0.1 µM.
Sequence of Serine/threonine-protein kinase B-raf (Homo sapiens), P15056 [V600E] (P15056 whole entry V600E): as the sequence (P15056 whole entry) above, with V600E counted along it

SMILES | inhibition [%]
COc1ccc(-c2cc3c(N)ncnc3o2)cc1 | -0.23
COc1cccc(-n2ncc3c(N/N=C/c4ccc(F)cc4)ncnc32)c1 | 5.77
Nc1ncc(-c2cccc(S(N)(=O)=O)c2)c2scc(-c3ccc(F)c(Cl)c3)c12 | 5.84
COc1cccc(-c2c[nH]c3c(N/N=C/c4ccncc4)ncnc23)c1 | 3.98
CN(C)CCOc1ccc(-c2nc(-c3ccncc3)c(-c3ccc4c(c3)CC/C4=N\O)[nH]2)cc1 | 72.2
Clc1ccc(-c2nn3ncccc3c2-c2ccnc(Nc3ccccc3)n2)cc1 | 2.08
CCN1CCC(CC(=O)Nc2n[nH]c3nnc(-c4cccc(F)c4F)cc23)CC1 | 2.74
CCCN(CCS(C)(=O)=O)Cc1ccc(-c2ccc3ncnc(Nc4ccc(OCc5cccc(F)c5)c(Cl)c4)c3c2)o1 | 3.15
NS(=O)(=O)c1ccc(Nc2ncc(-c3ccccc3)o2)cc1 | 6.65
Fc1cccc(COc2ccc(Nc3ncnc4sc(-c5ccco5)cc34)cc2Cl)c1 | 4.59
c1cc(-c2cnn3nc(N4CCOCC4)ccc23)nc(NC2CC2)n1 | 3.6
Nc1nc(-c2cccc(Cl)c2)c(-c2ccc3ncccc3n2)s1 | 7.28
COc1ccc(-c2oc3ncnc(N)c3c2-c2ccc(NC(=O)Nc3cc(C(F)(F)F)ccc3F)cc2)cc1 | 8.1
Cc1ccc(O)cc1Nc1ccnc2cc(-c3ccccn3)ccc12 | 8.35
Fc1ccc(-c2nn3ccccc3c2-c2ccncc2)cc1 | 2.64
Cc1ccc2c(-c3ccnc(Nc4ccccc4)n3)c(-c3ccc(F)cc3)nn2n1 | 4.53
COC(=O)c1sc(-n2cnc3cc(OC)c(OC)cc32)cc1OCc1ccccc1C(F)(F)F | 6.02

SMILES | inhibition [%]
CC(C)(CO)CNC(=O)c1ccc2c(c1)/C(=N/Nc1ccc(S(N)(=O)=O)cc1)C(=O)N2 | 7.49
COc1ccc2[nH]c3c4[nH]c5ccc(OC)cc5c4c4c(c3c2c1)C(=O)NC4=O | 5.01
COc1ccc(-c2nn3ncccc3c2-c2ccnc(Nc3ccc4c(c3)OCCO4)n2)cc1 | 1.25
NS(=O)(=O)c1ccc(N/N=C2\C(=O)Nc3ccc4ncccc4c32)cc1 | 14.6
CCc1nn2ncccc2c1-c1ccnc(NC2CC2)n1 | 3.84
CCNC(=O)O[C@H]1CN[C@H](C#Cc2cc3ncnc(Nc4ccc(OCc5cccc(F)c5)c(Cl)c4)c3s2)C1 | 2.44
O=C(Nc1n[nH]c2cc(-c3ccc(F)cc3)ccc12)C1CC1 | 4.48
CN1CCC(n2cnc(-c3ccc(F)cc3)c2-c2ccnc(Nc3ccccc3)n2)CC1 | 3.27
COc1cc(N2CCN(C(C)C)CC2)ccc1Nc1nc(Nc2ccc(F)cc2C(N)=O)c2cc[nH]c2n1 | 1.62
CC(=O)NCc1cccc(C#Cc2cncnc2Nc2ccc(OCc3cccc(F)c3)c(Cl)c2)c1 | 3.3
CCCN1CCC(c2ccc(Nc3nc(Nc4cc(F)ccc4C(N)=O)c4cc[nH]c4n3)c(OC)c2)CC1 | 10.1
CN1CCC(n2cnc(-c3ccc(F)cc3)c2-c2ccnc(N)n2)CC1 | 1.74
CC1=C(C(=O)Nc2cc(Cl)c3[nH]ncc3c2)C(c2ccc(C(F)(F)F)cc2)CC(=O)N1 (stereo unspecified) | 10.2
Fc1ccc(-c2nn3ncccc3c2-c2ccnc(Nc3ccc4c(c3)OCCO4)n2)cc1 | 11.6
Cc1cccc2c1NC(=O)/C2=N\Nc1ccc(S(N)(=O)=O)cc1 | 2.89
Nc1nc(-c2ccc(F)cc2)c(-c2ccc3ncccc3n2)s1 | 6.41
